Results reported in PubChem BioAssay AID1159580 (chemical genetic matrix, 2015).
The campaign covered roughly 5,500 compounds. About 2,000 (36%) were called active. Roughly 18% stayed inconclusive and do not appear here. Cut-off read from the data, not from the text of the source: active = normalized growth mostly below about 0.91 (no sharp cut-off); inconclusive = no clear call, values can overlap the other calls; inactive = mostly above about 0.92. The list shows a part of the results.

Test: chemical genetic growth profiling, strain panel (AID 1159580);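 note: tested at 20 µM; growth read once vehicle control cultures reached saturation at 30 °C; 1 = growth at the plate median or of vehicle wells; lower values mean less growth of the strain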
Conditions: growth OD
[1] = S. cerevisiae deletion strains, locus YDR150W, strain NUM1, hits give low values
[2] = S. cerevisiae deletion strains, locus YPL055C, strain LGE1, hits give low values
[3] = S. cerevisiae deletion strains, locus YAL013W, strain DEP1, hits give low values
[4] = S. cerevisiae deletion strains, locus YBR229C, strain ROT2, hits give low values
[5] = S. cerevisiae deletion strains, locus YDL101C, strain DUN1, hits give low values
[6] = S. cerevisiae deletion strains, locus YEL061C, strain CIN8, hits give low values
[7] = S. cerevisiae deletion strains, locus YGR078C, strain PAC10, hits give low values
[8] = S. cerevisiae deletion strains, locus YHR030C, strain SLT2, hits give low values
[9] = S. cerevisiae deletion strains, locus YHR087W, strain rtc3, hits give low values
[10] = S. cerevisiae deletion strains, locus YJL187C, strain SWE1, hits give low values
[11] = S. cerevisiae deletion strains, locus YJR043C, strain POL32, hits give low values
[12] = S. cerevisiae deletion strains, locus YJR075W, strain HOC1, hits give low values
[13] = S. cerevisiae deletion strains, locus YLR039C, strain RIC1, hits give low values
[14] = S. cerevisiae deletion strains, locus YLR058C, strain SHM2 (second series), hits give low values
[15] = S. cerevisiae deletion strains, locus YLR085C, strain ARP6, hits give low values
[16] = S. cerevisiae deletion strains, locus YLR262C, strain YPT6, hits give low values
[17] = S. cerevisiae deletion strains, locus YML094W, strain GIM5, hits give low values
[18] = S. cerevisiae deletion strains, locus YMR219W, strain ESC1, hits give low values
[19] = S. cerevisiae deletion strains, locus YMR263W, strain SAP30, hits give low values
[20] = S. cerevisiae deletion strains, locus YNL153C, strain GIM3, hits give low values
[21] = S. cerevisiae deletion strains, locus YNL298W, strain CLA4 (second series), hits give low values
[22] = S. cerevisiae deletion strains, locus YNL322C, strain KRE1, hits give low values
[23] = S. cerevisiae deletion strains, locus YNR030W, strain Alg12, hits give low values
[24] = S. cerevisiae deletion strains, locus YPL241C, strain CIN2, hits give low values
[25] = S. cerevisiae deletion strains, locus YPR135W, strain CTF4, hits give low values
[26] = S. cerevisiae strains, strain wild type, hits give low values

Measured: normalized growth

CC(=O)Oc1cc(C(C)C)c(OCCN(C)C)cc1C
inactive: S. cerevisiae deletion strains, locus YAL040C, strain CLN3, hits give low values 1.01 | S. cerevisiae deletion strains, locus YCL061C, strain MRC1 (second series), hits give low values 1.01 | [1] 1 | S. cerevisiae deletion strains, locus YDR363W, strain ESC2, hits give low values 1.01 | S. cerevisiae deletion strains, locus YER002W, strain NOP16, hits give low values 1.03 | S. cerevisiae deletion strains, locus YNL175C, strain NOP13, hits give low values 1.01 | S. cerevisiae deletion strains, locus YNL197C, strain WHI3, hits give low values 1.01 | S. cerevisiae deletion strains, locus YNL224C, strain SQS1, hits give low values 1 | S. cerevisiae deletion strains, locus YOR083W, strain WHI5 (second series), hits give low values 1.01 | [2] 1.01

CCCCCn1c(Sc2ncc([N+](=O)[O-])s2)n[nH]c1=O
active: [3] 0.592 | [4] 0.463 | S. cerevisiae deletion strains, locus YCL061C, strain MRC1, hits give low values 0.67 | [5] 0.559 | S. cerevisiae deletion strains, locus YDL134C, strain PPH21, hits give low values 0.099 | [1] 0.615 | [6] 0.0768 | [7] 0.499 | [8] 0.0794 | [9] 0.53 | [10] 0.493 | [11] 0.695 | [12] 0.471 | S. cerevisiae deletion strains, locus YKL190W, strain CNB1, hits give low values 0.0782 | [13] 0.134 | [14] 0.675 | [15] 0.0989 | [16] 0.123 | [17] 0.22 | [18] 0.624 | [19] 0.669 | [20] 0.0882 | [21] 0.0804 | [22] 0.917 | [23] 0.0933 | [2] 0.292 | [24] 0.1 | [25] 0.186 | [26] 0.0897

CCn1nc(C)cc1-c1nnc(Sc2ncc([N+](=O)[O-])s2)n1C
inactive: S. cerevisiae deletion strains, locus YAR019C, strain CDC15, hits give low values 0.964 | S. cerevisiae deletion strains, locus YBL105C, strain PKC1, hits give low values 0.968 | S. cerevisiae deletion strains, locus YBR135W, strain CKS1, hits give low values 0.967 | S. cerevisiae deletion strains, locus YBR136W, strain MEC1, hits give low values 0.962 | S. cerevisiae deletion strains, locus YBR160W, strain CDC28, hits give low values 0.956 | S. cerevisiae deletion strains, locus YDL017W, strain CDC7, hits give low values 0.974 | S. cerevisiae deletion strains, locus YDL028C, strain MPS1, hits give low values 0.961 | [5] 0.983 | S. cerevisiae deletion strains, locus YDL108W, strain KIN28, hits give low values 0.945 | S. cerevisiae deletion strains, locus YDL132W, strain cdc53, hits give low values 0.966 | S. cerevisiae deletion strains, locus YDL214C, strain PRR2, hits give low values 0.981 | S. cerevisiae deletion strains, locus YDR052C, strain DBF4, hits give low values 0.988 | S. cerevisiae deletion strains, locus YDR054C, strain cdc34, hits give low values 0.975 | S. cerevisiae deletion strains, locus YDR226W, strain ADK1, hits give low values 0.959 | S. cerevisiae deletion strains, locus YDR477W, strain SNF1, hits give low values 0.95 | S. cerevisiae deletion strains, locus YER123W, strain YCK3, hits give low values 0.93 | S. cerevisiae deletion strains, locus YER133W, strain GLC7, hits give low values 0.995 | S. cerevisiae deletion strains, locus YFL009W, strain cdc4, hits give low values 0.958 | S. cerevisiae deletion strains, locus YFL029C, strain CAK1, hits give low values 0.954 | S. cerevisiae deletion strains, locus YFR003C, strain YPI1, hits give low values 0.971 | S. cerevisiae deletion strains, locus YFR019W, strain FAB1, hits give low values 0.974 | S. cerevisiae deletion strains, locus YFR028C, strain CDC14, hits give low values 0.968 | S. cerevisiae deletion strains, locus YGR040W, strain KSS1, hits give low values 0.954 | S. cerevisiae deletion strains, locus YGR052W, strain FMP48, hits give low values 1.02 | S. cerevisiae deletion strains, locus YGR092W, strain DBF2, hits give low values 0.92 | [8] 1.03 | S. cerevisiae deletion strains, locus YHR079C, strain IRE1, hits give low values 0.963 | S. cerevisiae deletion strains, locus YHR082C, strain KSP1, hits give low values 1.01 | S. cerevisiae deletion strains, locus YHR205W, strain SCH9, hits give low values 0.956 | S. cerevisiae deletion strains, locus YIL147C, strain SLN1, hits give low values 0.967 | S. cerevisiae deletion strains, locus YJL095W, strain BCK1, hits give low values 0.933 | S. cerevisiae deletion strains, locus YJL128C, strain PBS2, hits give low values 0.94 | S. cerevisiae deletion strains, locus YJL157C, strain FAR1, hits give low values 0.957 | S. cerevisiae deletion strains, locus YJR016C, strain ILV3, hits give low values 0.967 | S. cerevisiae deletion strains, locus YJR066W, strain TOR1 (second series), hits give low values 0.971 | S. cerevisiae deletion strains, locus YJR066W, strain TOR1, hits give low values 0.921 | S. cerevisiae deletion strains, locus YKL048C, strain ELM1, hits give low values 0.99 | S. cerevisiae deletion strains, locus YKL067W, strain YNK1, hits give low values 1 | S. cerevisiae deletion strains, locus YKL101W, strain HSL1, hits give low values 0.985 | S. cerevisiae deletion strains, locus YKL193C, strain SDS22, hits give low values 0.962 | S. cerevisiae deletion strains, locus YKL203C, strain TOR2, hits give low values 1.07 | S. cerevisiae deletion strains, locus YLR113W, strain HOG1, hits give low values 0.971 | S. cerevisiae deletion strains, locus YLR133W, strain CKI1, hits give low values 0.958 | S. cerevisiae deletion strains, locus YLR403W, strain SFP1, hits give low values 0.959 | S. cerevisiae deletion strains, locus YML070W, strain DAK1, hits give low values 0.959 | S. cerevisiae deletion strains, locus YMR001C, strain CDC5, hits give low values 0.961 | S. cerevisiae deletion strains, locus YMR205C, strain PFK2 (second series), hits give low values 0.996 | S. cerevisiae deletion strains, locus YMR277W, strain FCP1, hits give low values 0.95 | S. cerevisiae deletion strains, locus YNL006W, strain LST8, hits give low values 0.967 | S. cerevisiae deletion strains, locus YNL020C, strain ARK1, hits give low values 0.968 | S. cerevisiae deletion strains, locus YNL161W, strain CBK1, hits give low values 0.975 | S. cerevisiae deletion strains, locus YNL183C, strain NPR1, hits give low values 1.04 | S. cerevisiae deletion strains, locus YNL207W, strain RIO2, hits give low values 0.985 | S. cerevisiae deletion strains, locus YNL222W, strain SSU72, hits give low values 0.951 | S. cerevisiae deletion strains, locus YNL307C, strain MCK1 (second series), hits give low values 0.945 | S. cerevisiae deletion strains, locus YOL078W, strain AVO1, hits give low values 0.965 | S. cerevisiae deletion strains, locus YOL136C, strain PFK27, hits give low values 0.955 | S. cerevisiae deletion strains, locus YOR061W, strain CKA2, hits give low values 0.98 | S. cerevisiae deletion strains, locus YOR119C, strain RIO1, hits give low values 1.05 | S. cerevisiae deletion strains, locus YOR231W, strain MKK1, hits give low values 0.927 | S. cerevisiae deletion strains, locus YOR329C, strain SCD5, hits give low values 0.975 | S. cerevisiae deletion strains, locus YPL031C, strain PHO85, hits give low values 0.968 | S. cerevisiae deletion strains, locus YPL153C, strain RAD53, hits give low values 0.96 | S. cerevisiae deletion strains, locus YPL204W, strain HRR25, hits give low values 0.965 | S. cerevisiae deletion strains, locus YPL209C, strain IPL1, hits give low values 0.974 | S. cerevisiae deletion strains, locus YPL256C, strain CLN2, hits give low values 0.984 | S. cerevisiae deletion strains, locus YPR025C, strain CCL1, hits give low values 0.965 | S. cerevisiae deletion strains, locus YPR106W, strain ISR1, hits give low values 0.96 | S. cerevisiae deletion strains, locus YPR111W, strain DBF20, hits give low values 0.978 | S. cerevisiae deletion strains, strain NNK1, hits give low values 0.984 | S. cerevisiae deletion strains, strain TSCII, hits give low values 0.963

C=CCn1c(Sc2ncc([N+](=O)[O-])s2)n[nH]c1=O
inactive: [5] 0.932 | [1] 0.929 | [7] 0.944 | S. cerevisiae deletion strains, locus YGR229C, strain SMI1, hits give low values 0.984 | [8] 0.775 | [9] 0.968 | [10] 0.948 | [11] 0.968 | [12] 1 | [13] 0.8 | [14] 0.962 | [16] 0.992 | [18] 0.975 | [19] 0.938 | S. cerevisiae deletion strains, locus YMR307W, strain GAS1, hits give low values 0.973 | [22] 0.996 | [2] 0.829
active: [3] 0.926 | [4] 0.913 | [6] 0.858 | [15] 0.359 | [17] 0.813 | [20] 0.815 | [21] 0.675 | [23] 0.833 | S. cerevisiae deletion strains, locus YOL006C, strain TOP1, hits give low values 0.219 | [24] 0.582 | [25] 0.488 | [26] 0.893
